Source: PubChem BioAssay (Tox21)
“And” between values parts separate entries of the source, which are not always exact repeats. Identical values can stand only once. Inconclusive results are not listed. More than one record can exist for a structure, and the calls need not agree. The source made the active and inactive calls. Unless noted, the call rests on the fitted dose curve; in most records, active means well fitted curve in the direction sought with a large enough effect in the repeat runs; inconclusive means weak or mixed curves; inactive means no such curve, though single readings can be large; an effect the other way counts as inactive or inconclusive.

Columns and labels:
[1] = qHTS assay to test for compound auto fluorescence at 535 nm (green) in HEK293 cells (AID 720680)
[2] = qHTS assay to test for compound auto fluorescence at 460 nm (blue) in HEK293 cell free culture (AID 720681)
In short: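 Blue fluorescence (Ex 405/Em 460 nm, triamterene-equivalent) was read immediately after pin transfer of compound or DMSO into medium (DMEM, 10% FBS) without cells.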

[3] = qHTS assay to test for compound auto fluorescence at 535 nm (green) in HEK293 cell free culture (AID 720682)
In short: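 Compounds were pin-transferred into cell-free DMEM with 10% FBS, and green fluorescence was read at excitation 485 nm and emission 535 nm. Intensities were expressed as fluorescein-equivalent values.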

[4] = qHTS assay to test for compound auto fluorescence at 590 nm (red) in HEK293 cell free culture (AID 720683)
In short: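 Red-channel autofluorescence of compounds in culture medium (DMEM, 10% FBS), no cells, measured at 540/590 nm. Rose Bengal sodium is the reference fluorophore for equivalence.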

[5] = qHTS assay to test for compound auto fluorescence at 590 nm (red) in HepG2 cell free culture (AID 720684)
In short: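 Steps: dispense MEM/10% FBS medium, no cells; pin compound or DMSO vehicle; read red channel, Ex/Em 540/590 nm. Output given as Rose Bengal sodium equivalents.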

[6] = qHTS assay to test for compound auto fluorescence at 460 nm (blue) in HepG2 cell free culture (AID 720685)
In short: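 Compound (23 nL) or DMSO pinned into cell-free MEM with 10% FBS; blue fluorescence read at 405/460 nm excitation/emission, expressed as auto-fluorescence equivalency to triamterene.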

[7] = qHTS assay to test for compound auto fluorescence at 535 nm (green) in HepG2 cell free culture (AID 720686)
[8] = qHTS assay to test for compound auto fluorescence at 460 nm (blue) in HepG2 cells (AID 720687)
In short: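 Blue-channel autofluorescence (Ex/Em 405/460 nm, triamterene-equivalent) was measured after 1 hr compound exposure at 37 C, 5% CO2. Cells were HepG2, plated overnight at 37 C in MEM plus 10% FBS.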

[9] = target: Glucocorticoid receptor (Homo sapiens) (UniProt P04150); test: qHTS assay to identify small molecule agonists of the glucocorticoid receptor (GR) signaling pathway (AID 720691; active means well fitted activation curve with a large enough effect in the signal ratio in the repeat runs, not every such curve was filed as active; the % refers to the signal ratio); conditions: GR-bla HeLa, beta-lactamase reporter ratio, 18 h; activation: at 62.4 µM (top of the series)
In short: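 Beta-lactamase reporter activity, read as fluorescence intensity, was measured in GR-bla HeLa cells exposed to compounds for 18 h at 37 C and then loaded with LiveBLAzer B/G FRET substrate for 2 h at room temperature.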

[10] = target: Glucocorticoid receptor (Homo sapiens) (UniProt P04150); test: qHTS assay to identify small molecule antagonists of the glucocorticoid receptor (GR) signaling pathway (AID 720692; active means well fitted inhibition curve with a large enough effect in the signal ratio in the repeat runs, not every such curve was filed as active; the % refers to the signal ratio)
In short: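 Fluorescence from cleaved LiveBLAzer B/G FRET substrate reports GRE-driven beta-lactamase in HeLa cells; compounds are tested against 5 nM dexamethasone (final) over 18 h at 37 C, substrate incubation 2 h at room temperature.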

[11] = qHTS assay to identify small molecule antagonists of the glucocorticoid receptor (GR) signaling pathway - cell viability counter screen (AID 720693); further: nearly all actives have a fitted effect of over 55% in size
[12] = qHTS assay for identifying genotoxic compounds that show differential cytotoxicity against isogenic chicken DT40 cell lines with known DNA damage response pathways - wild type cell line (AID 743012); further: nearly all actives have a fitted effect of over 60% in size; further: potency means the concentration at half of the fitted maximal effect
In short: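 Quantitative HTS on parental DT40 cells: 40 h compound treatment at 37 C/5% CO2, with viability then determined by CellTiter-Glo luminescence. Values serve as the DNA repair-proficient reference for differential cytotoxicity.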

[13] = qHTS assay for identifying genotoxic compounds that show differential cytotoxicity against isogenic chicken DT40 cell lines with known DNA damage response pathways - Rev3 mutant cell line (AID 743014); further: nearly all actives have a fitted effect of over 55% in size; further: potency means the concentration at half of the fitted maximal effect
[14] = qHTS assay for identifying genotoxic compounds that show differential cytotoxicity against isogenic chicken DT40 cell lines with known DNA damage response pathways - Rad54/Ku70 mutant cell line (AID 743015); further: nearly all actives have a fitted effect of over 60% in size; further: potency means the concentration at half of the fitted maximal effect
[15] = qHTS assay to identify small molecule antagonists of the androgen receptor (AR) signaling pathway - cell viability counter screen (AID 743033; further: nearly all actives have a fitted effect of over 45% in size; further: potency means the concentration at half of the fitted maximal effect)
[16] = target: Androgen receptor (Homo sapiens) (UniProt P10275); test: qHTS assay to identify small molecule agonists of the androgen receptor (AR) signaling pathway (AID 743036; active means well fitted activation curve with a large enough effect in the signal ratio in the repeat runs, with a control signal flat, not every such curve was filed as active; the % refers to the signal ratio)
In short: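 Activation was read as beta-lactamase FRET signal from LiveBLAzer B/G substrate, added for 2 h at room temperature. Before that, GeneBLAzer AR-UAS-bla GripTite (HEK293) cells had 16 h compound exposure at 37C.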

[17] = target: Androgen receptor (Homo sapiens) (UniProt P10275); test: qHTS assay to identify small molecule agonists of the androgen receptor (AR) signaling pathway using the MDA cell line (AID 743040; further: nearly all actives have a fitted effect of over 20% in size)
In short: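 Cells plated, 5 h at 37C/0% CO2; compound or DMSO pinned; 16 h at 37C; ONE-Glo added; luminescence measured after 30 min at room temperature. Reporter line: MDA-kb2 with MMTV-luciferase responsive to AR and GR.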

[18] = target: Androgen receptor (Homo sapiens) (UniProt P10275); test: qHTS assay to identify small molecule antagonists of the androgen receptor (AR) signaling pathway using the MDA cell line (AID 743042; further: nearly all actives have a fitted effect of over 55% in size)
In short: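 Antagonist mode: compounds plus R1881 agonist added to MDA-kb2 AR-luc cells, incubated 16 h at 37C. Luciferase reporter luminescence quantified, with multiplexed CellTiter-Fluor readout for cell viability.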

[19] = qHTS assay to identify small molecule antagonists of the androgen receptor (AR) signaling pathway using the MDA cell line - cell viability counter screen (AID 743041; further: nearly all actives have a fitted effect of over 45% in size)
In short: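 Cells were plated at 3,000 per well and left 5 h. Compounds in DMSO were then pinned in, followed by R1881. After 16 h at 37C, CellTiter-Fluor fluorescence gave viability.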

[20] = target: Androgen receptor (Homo sapiens) (UniProt P10275); test: qHTS assay to identify small molecule antagonists of the androgen receptor (AR) signaling pathway (AID 743035; active means well fitted inhibition curve with a large enough effect in the signal ratio in the repeat runs, not every such curve was filed as active; the % refers to the signal ratio)
In short: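 Cell line: GeneBLAzer AR-UAS-bla GripTite (HEK293). Stimulus: R1881 added after compound. Exposure: 16 h, 37C, 5% CO2. Readout: LiveBLAzer B/G FRET fluorescence after 2 h at room temperature.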

Measured: Potency

Chain of Androgen receptor (Homo sapiens) (P10275 whole entry, looked up): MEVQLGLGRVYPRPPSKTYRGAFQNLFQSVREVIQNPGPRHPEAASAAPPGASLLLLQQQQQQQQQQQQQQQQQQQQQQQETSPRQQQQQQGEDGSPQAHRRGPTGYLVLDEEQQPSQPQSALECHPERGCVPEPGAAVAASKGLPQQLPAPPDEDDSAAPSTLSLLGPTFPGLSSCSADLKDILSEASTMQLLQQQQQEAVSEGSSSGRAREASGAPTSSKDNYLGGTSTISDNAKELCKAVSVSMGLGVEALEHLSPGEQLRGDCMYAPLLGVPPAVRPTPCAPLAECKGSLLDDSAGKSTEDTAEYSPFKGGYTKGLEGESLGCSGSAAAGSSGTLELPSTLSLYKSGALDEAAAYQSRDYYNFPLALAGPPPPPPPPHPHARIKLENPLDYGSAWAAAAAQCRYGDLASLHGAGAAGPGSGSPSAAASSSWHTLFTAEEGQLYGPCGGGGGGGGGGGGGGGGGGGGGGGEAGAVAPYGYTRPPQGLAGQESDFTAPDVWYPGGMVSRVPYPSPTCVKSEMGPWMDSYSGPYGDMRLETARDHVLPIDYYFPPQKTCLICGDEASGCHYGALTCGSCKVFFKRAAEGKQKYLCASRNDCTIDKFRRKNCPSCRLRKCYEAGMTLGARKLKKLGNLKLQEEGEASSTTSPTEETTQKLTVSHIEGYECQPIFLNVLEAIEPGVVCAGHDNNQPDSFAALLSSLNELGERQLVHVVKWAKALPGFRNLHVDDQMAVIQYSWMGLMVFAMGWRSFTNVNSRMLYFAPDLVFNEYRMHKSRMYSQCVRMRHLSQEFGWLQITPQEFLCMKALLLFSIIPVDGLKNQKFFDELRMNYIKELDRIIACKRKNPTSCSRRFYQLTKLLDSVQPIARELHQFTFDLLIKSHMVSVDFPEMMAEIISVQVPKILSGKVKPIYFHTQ
Chain of Glucocorticoid receptor (Homo sapiens) (P04150 whole entry, looked up): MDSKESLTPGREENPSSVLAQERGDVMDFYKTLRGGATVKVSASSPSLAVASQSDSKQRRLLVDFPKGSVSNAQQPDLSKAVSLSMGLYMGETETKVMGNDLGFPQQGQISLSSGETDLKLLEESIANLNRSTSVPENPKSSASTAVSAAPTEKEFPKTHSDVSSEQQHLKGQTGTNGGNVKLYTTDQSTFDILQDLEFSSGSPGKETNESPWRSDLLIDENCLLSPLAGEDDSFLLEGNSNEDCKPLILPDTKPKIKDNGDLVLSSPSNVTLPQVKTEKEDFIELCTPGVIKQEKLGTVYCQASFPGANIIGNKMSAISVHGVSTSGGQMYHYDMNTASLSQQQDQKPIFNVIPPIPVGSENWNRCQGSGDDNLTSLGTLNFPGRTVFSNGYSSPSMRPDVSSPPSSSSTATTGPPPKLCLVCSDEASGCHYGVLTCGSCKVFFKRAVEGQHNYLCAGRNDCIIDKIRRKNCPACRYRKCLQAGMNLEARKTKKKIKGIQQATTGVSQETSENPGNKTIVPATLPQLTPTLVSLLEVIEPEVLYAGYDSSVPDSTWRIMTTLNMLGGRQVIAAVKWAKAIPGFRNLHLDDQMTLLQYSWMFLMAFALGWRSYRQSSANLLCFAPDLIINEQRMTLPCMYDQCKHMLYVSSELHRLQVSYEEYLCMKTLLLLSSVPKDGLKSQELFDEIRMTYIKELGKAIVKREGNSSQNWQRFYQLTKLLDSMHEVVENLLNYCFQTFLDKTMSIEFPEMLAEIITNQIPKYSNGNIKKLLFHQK

Nc1cc([N+](=O)[O-])ccc1O
not listed: [19] | [20]
inactive: all other assays above

O=C(O)CCCCCCCCCCC(=O)O
not listed: [10] | [16] | [17] | [18] | [19] | [20]
inactive: all other assays above

CN(C)CCOCCN(C)C
not listed: [16] | [17] | [18] | [20]
inactive: all other assays above

O=P(OC(CCl)CCl)(OC(CCl)CCl)OC(CCl)CCl
active: [12] 43.3 µM | [13] 30.5 µM and 19.3 µM | [14] 54.2 µM and 61.1 µM
not listed: [10] | [16] | [17] | [18] | [20]
inactive: all other assays above

O=c1[nH]c(=O)n([C@H]2CCCO2)cc1F
not listed: [9] | [10] | [16] | [17] | [18] | [19] | [20]
inactive: all other assays above

CCCCCCCCCCCCCCO
not listed: [9] | [10] | [13] | [16] | [17] | [18] | [20]
inactive: all other assays above

O=C(O)[C@H](O)[C@@H](O)[C@H](O)[C@H](O)CO
not listed: [9] | [10] | [13] | [16] | [17] | [18] | [20]
inactive: all other assays above

O=C(O)c1cc(=O)c2c(OCC(O)COc3cccc4oc(C(=O)O)cc(=O)c34)cccc2o1
not listed: [9] | [10] | [16] | [17] | [18] | [19] | [20]
inactive: all other assays above

CC(=O)c1ccccc1
not listed: [9] | [10] | [13] | [16] | [17] | [18] | [20]
inactive: all other assays above

O=C(Oc1ccccc1)c1ccccc1
not listed: [9] | [10] | [16] | [17] | [18] | [19] | [20]
inactive: all other assays above

Cc1cnc(C(=O)NCCc2ccc(S(=O)(=O)NC(=O)NC3CCCCC3)cc2)cn1
inactive: [1] | [2] | [3] | [4] | [5] | [6] | [7] | [8] | [9] | [11] | [15]

CC1=C(C)S(=O)(=O)CCS1(=O)=O
active: [13] 68.6 µM | [14] 60 µM and 61.1 µM
not listed: [10] | [12] | [18]
inactive: all other assays above

COc1ccc(Cl)cc1C(=O)NCCc1ccc(S(=O)(=O)NC(=O)NC2CCCCC2)cc1
not listed: [9] | [10] | [12] | [14] | [16] | [17] | [18] | [20]
inactive: all other assays above

CCOC(=O)NNc1nncc2ccccc12
not listed: [10] | [16] | [17] | [18] | [20]
inactive: all other assays above

C=CCNC(N)=S
not listed: [9] | [10] | [13] | [16] | [17] | [18] | [19] | [20]
inactive: all other assays above

Cc1cccnc1
not listed: [9] | [10] | [16] | [17] | [18] | [20]
inactive: all other assays above

Cc1cc(C)c(C)cc1C
not listed: [9] | [10] | [13] | [16] | [17] | [18] | [20]
inactive: all other assays above

CCc1ccc(CCOc2ccc(CC3SC(=O)NC3=O)cc2)nc1 (stereo not drawn)
inactive and 68.6 µM (active): [12] | [13]
active: [14] 11.9 µM and 61.1 µM
not listed: [10] | [16] | [17] | [18] | [20]
inactive: all other assays above

CC[C@H](C)C(=O)O[C@H]1C[C@@H](C)C=C2C=C[C@H](C)[C@H](CC[C@@H]3C[C@@H](O)CC(=O)O3)[C@H]21
active: [12] 53.1 nM and 5.52 µM and 682 nM | [13] 8.4 nM and 391 nM and 3.8 nM | [14] 53.1 nM and 2.77 µM and 136 nM
inactive: [1] | [2] | [3] | [4] | [5] | [6] | [7] | [8] | [11]
31.3 µM (active) and inactive: [15]
